Design in all cases: scale not given: direction of the effect not stated beside the values
Test [1] addresses Protein translocase subunit SecA (Escherichia coli (strain K12)) (UniProt P10408). Kind of test: Assay to Identify E. coli SecA ATPase Inhibitors. Conditions: 30 µM. It counts as functional.
Test [2] has as its target T1, Ubiquitin-activating enzyme e1, putative (Leishmania donovani (strain BPK282A1)) (UniProt E9BSI1).
T1 sequence (whole entry): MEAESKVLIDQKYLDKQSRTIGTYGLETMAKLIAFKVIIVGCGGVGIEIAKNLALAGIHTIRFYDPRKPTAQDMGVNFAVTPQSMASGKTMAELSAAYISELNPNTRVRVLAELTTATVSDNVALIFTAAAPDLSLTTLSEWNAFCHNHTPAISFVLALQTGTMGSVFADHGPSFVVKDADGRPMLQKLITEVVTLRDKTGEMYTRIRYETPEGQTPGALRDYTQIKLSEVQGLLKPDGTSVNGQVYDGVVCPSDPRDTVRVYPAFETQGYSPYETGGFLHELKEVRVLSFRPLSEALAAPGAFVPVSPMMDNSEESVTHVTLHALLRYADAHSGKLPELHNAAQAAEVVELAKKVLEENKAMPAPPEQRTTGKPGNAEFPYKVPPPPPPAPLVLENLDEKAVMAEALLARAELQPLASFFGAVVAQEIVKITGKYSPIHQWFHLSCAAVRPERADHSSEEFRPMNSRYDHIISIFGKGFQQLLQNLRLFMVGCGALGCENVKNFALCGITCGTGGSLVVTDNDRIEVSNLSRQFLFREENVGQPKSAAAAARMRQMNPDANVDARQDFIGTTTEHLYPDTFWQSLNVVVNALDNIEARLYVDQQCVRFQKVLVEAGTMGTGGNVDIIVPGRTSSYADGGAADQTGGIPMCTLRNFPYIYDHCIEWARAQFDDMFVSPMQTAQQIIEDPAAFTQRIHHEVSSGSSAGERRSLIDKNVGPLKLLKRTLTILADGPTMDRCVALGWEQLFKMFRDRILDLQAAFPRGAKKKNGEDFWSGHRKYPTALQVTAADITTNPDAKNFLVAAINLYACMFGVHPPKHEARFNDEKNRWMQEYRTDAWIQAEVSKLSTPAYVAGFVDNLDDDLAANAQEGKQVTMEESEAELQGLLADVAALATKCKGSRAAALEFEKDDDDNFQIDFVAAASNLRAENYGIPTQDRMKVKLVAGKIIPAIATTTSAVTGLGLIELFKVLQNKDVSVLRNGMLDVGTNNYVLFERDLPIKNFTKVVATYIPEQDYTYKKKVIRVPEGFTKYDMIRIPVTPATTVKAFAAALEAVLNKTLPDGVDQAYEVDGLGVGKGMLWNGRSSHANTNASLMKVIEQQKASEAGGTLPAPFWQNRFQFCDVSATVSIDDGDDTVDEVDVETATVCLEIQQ
Kind of test: Leishmania donovani Ubiquitin Activating Enzyme (LdE1). It counts as functional. The following applies: 30 µM.

The target of test [3] is AMP-activated protein kinase, AMPK (Homo sapiens) (UniProt P54646+O43741+P54619+Q9UGJ0+Q9Y478+Q13131+Q9UGI9). Kind of test: AMP-dependent Kinase enzyme assay. An in vitro enzyme assay that detects ADP turnover that is directly proportional to AMPK activity. This uses naive AMPK that is activated during the assay with MK-8722. The following applies: 30 µM. Format: functional.

Test [4] has as its target Sialic acid-binding Ig-like lectin 9 (Homo sapiens) (UniProt Q9Y336). Kind of test: Hs-Siglec9 ALPHAscreen SOP 20170721. Conditions: 10 µM. For orientation: Bead proximity is the source of the signal in Alpha formats.
For a further test, the system named is Trypanosoma cruzi. Kind of test: Trypanosoma cruzi phosphomannomutase and mannose-1-phosphate guanylyltransferase assay. Conditions: 10 µM. It counts as functional.
In test [5] the target is T2, Arginase-2, mitochondrial (Homo sapiens) (UniProt P78540).
T2 sequence (whole entry): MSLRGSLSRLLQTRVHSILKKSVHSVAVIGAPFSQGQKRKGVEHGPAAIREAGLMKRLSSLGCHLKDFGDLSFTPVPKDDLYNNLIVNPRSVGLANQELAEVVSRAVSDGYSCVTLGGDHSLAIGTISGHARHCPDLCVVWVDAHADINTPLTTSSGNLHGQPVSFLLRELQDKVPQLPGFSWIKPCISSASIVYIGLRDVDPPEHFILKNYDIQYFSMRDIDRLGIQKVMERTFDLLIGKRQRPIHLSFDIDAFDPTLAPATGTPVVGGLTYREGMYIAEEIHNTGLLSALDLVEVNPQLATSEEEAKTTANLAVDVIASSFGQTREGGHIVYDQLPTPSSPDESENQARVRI
Kind of test: in vitro enzyme assay to detect the production of urea directly proportional to the activity of Arginase II. Also: in the data most compounds retested in dose-response had high values. It counts as functional. The following applies: 33.3 µM.

The target of test [6] is T3, Proteasome subunit beta (Trypanosoma cruzi) (UniProt O96673).
T3 sequence (whole entry): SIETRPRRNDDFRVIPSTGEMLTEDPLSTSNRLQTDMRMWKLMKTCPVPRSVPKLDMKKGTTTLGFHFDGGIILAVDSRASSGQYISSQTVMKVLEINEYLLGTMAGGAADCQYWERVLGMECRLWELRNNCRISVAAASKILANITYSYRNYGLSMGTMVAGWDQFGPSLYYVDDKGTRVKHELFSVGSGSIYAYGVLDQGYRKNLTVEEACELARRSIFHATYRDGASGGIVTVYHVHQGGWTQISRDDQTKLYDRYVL
Kind of test: Trypanosoma cruzi proteasome chymotrypsin-like activity (TcProtChymo) assay. Also: in the data most compounds retested in dose-response had high values. Format: functional. The following applies: 9.37 µM.

For the next test, the species on record is Homo sapiens. Kind of test: To identify inhibition of the IFN signalling (Jak-Stat) pathway via expression of an eGFP reporter gene under the control of an IFN-stimulated response element (ISRE) containing MxA promoter. It counts as functional. The following applies: 30 µM. (In a reporter assay the amount or activity of a reporter protein is the signal.)

Test [7] deals with T4, Tyrosyl-tRNA synthetase, putative (Trypanosoma cruzi (strain CL Brener)) (UniProt Q4DSP6).
T4 sequence (whole entry): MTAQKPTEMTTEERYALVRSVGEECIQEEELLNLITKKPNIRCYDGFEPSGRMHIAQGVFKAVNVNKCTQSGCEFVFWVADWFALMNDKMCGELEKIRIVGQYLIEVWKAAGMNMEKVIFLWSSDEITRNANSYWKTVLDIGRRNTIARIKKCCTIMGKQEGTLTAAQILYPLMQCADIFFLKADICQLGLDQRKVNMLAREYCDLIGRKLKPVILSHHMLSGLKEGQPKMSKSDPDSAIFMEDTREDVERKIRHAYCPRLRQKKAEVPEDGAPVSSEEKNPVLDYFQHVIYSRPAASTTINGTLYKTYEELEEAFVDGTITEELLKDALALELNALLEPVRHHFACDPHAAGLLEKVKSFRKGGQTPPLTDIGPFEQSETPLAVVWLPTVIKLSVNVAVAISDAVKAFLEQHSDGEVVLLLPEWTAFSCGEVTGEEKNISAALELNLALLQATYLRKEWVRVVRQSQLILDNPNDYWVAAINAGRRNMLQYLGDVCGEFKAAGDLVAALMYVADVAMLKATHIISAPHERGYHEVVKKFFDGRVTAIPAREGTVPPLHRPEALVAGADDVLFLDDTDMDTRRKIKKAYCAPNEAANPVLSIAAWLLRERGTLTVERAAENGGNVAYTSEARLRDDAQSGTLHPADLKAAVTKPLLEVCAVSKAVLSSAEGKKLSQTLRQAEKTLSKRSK
Kind of test: Trypanosoma cruzi tyrosyl tRNA synthetase (TcYRS) _High Tyrosine SOP. Also: in the data most compounds retested in dose-response had high values. Conditions: 30 µM. It counts as functional.

For test [8], the target named is T4, Tyrosyl-tRNA synthetase, putative (Trypanosoma cruzi (strain CL Brener)). Kind of test: Trypanosoma cruzi tyrosyl tRNA synthetase (TcYRS) SOP. Format: functional. Conditions: 30 µM.
In test [9] the target is Chromo domain-containing protein 1 (Saccharomyces cerevisiae (strain ATCC 204508 / S288c) (Baker's yeast)) (UniProt P32657). Kind of test: ScCHD-1 Enzyme Inhibition Assay. Also: in the data most compounds retested in dose-response had high values. It counts as functional. Conditions: 30 µM.
Sequence of Chromo domain-containing protein 1 (Saccharomyces cerevisiae (strain ATCC 204508 / S288c) (Baker's yeast)) (P32657 whole entry, the tested form may be a part): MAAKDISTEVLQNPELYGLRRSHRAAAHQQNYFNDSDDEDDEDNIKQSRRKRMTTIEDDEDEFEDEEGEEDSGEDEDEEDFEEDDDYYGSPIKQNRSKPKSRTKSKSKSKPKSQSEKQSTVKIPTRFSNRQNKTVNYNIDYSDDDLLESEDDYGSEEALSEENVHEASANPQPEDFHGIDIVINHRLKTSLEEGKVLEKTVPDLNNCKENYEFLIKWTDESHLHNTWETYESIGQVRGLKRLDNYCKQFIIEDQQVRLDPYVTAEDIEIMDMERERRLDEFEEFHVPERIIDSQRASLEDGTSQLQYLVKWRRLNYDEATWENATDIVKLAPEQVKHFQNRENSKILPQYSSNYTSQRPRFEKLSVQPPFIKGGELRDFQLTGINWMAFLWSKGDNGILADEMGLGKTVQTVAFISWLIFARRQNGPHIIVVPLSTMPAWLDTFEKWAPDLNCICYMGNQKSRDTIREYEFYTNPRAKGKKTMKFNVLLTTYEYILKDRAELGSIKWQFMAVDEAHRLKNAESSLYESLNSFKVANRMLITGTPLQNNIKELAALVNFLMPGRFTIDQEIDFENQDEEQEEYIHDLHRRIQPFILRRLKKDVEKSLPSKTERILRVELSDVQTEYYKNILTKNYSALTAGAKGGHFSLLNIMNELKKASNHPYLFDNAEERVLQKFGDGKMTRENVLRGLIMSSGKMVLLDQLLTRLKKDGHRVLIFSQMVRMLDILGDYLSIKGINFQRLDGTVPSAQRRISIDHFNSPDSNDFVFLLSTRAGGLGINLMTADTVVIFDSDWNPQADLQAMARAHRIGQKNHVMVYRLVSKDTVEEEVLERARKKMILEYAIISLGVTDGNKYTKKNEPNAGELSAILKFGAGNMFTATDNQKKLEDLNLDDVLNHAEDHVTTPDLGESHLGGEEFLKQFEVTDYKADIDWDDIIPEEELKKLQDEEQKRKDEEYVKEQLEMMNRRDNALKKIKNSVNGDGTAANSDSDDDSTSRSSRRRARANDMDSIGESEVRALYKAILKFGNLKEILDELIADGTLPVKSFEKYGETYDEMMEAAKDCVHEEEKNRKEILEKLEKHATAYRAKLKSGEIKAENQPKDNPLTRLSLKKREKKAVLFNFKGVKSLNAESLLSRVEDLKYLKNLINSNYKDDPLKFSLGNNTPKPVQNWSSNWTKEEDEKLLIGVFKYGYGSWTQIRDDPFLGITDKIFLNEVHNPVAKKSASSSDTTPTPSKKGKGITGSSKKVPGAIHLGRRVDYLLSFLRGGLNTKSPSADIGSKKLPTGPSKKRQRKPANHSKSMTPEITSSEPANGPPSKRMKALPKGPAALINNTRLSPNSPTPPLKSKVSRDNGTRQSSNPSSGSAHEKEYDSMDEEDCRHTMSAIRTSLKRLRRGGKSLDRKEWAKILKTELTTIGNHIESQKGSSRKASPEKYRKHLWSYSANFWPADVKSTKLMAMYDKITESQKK

For some of these results: Results with a measured potency or affinity are listed apart.

Sequence of Sialic acid-binding Ig-like lectin 9 (Homo sapiens) (Q9Y336 whole entry): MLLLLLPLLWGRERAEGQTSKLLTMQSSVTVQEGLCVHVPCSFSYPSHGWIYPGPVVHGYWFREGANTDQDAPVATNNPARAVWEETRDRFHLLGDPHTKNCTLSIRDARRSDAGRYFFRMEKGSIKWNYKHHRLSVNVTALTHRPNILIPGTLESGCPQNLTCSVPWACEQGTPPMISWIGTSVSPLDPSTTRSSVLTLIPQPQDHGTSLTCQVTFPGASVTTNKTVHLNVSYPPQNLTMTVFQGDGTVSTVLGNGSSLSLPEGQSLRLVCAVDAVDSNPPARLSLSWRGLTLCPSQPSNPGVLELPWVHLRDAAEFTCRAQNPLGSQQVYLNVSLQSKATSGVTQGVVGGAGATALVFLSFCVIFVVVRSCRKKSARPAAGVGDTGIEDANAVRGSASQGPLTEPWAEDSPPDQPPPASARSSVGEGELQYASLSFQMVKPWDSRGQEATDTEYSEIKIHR
Sequence of Protein translocase subunit SecA (Escherichia coli (strain K12)) (P10408 whole entry): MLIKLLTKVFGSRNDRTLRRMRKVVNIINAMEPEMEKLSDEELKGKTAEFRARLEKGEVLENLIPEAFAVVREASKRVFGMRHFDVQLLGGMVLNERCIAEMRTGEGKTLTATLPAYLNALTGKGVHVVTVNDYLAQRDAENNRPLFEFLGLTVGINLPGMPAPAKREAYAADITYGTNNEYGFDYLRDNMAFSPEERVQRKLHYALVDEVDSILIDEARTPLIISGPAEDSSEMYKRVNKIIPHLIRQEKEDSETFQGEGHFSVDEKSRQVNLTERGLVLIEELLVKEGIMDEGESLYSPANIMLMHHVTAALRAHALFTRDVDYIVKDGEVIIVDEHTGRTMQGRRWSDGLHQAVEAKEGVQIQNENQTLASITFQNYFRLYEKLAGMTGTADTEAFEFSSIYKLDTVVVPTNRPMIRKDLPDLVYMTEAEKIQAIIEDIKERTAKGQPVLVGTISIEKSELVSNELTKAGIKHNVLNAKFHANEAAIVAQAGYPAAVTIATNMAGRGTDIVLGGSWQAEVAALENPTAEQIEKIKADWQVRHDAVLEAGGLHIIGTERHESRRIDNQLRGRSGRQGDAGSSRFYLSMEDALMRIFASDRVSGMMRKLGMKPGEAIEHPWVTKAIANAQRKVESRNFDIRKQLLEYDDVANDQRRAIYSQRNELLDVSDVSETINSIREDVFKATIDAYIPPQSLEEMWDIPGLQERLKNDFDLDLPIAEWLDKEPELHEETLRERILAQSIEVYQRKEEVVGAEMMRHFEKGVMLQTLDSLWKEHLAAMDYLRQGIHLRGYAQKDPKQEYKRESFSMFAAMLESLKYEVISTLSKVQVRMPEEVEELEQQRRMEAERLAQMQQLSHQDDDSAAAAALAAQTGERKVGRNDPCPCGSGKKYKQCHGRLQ

Consider `O=C(NC1CC(=O)N(Cc2cccc(F)c2)C1)c1ccncc1` (stereo unspecified), for which the Percent Effect in [1] is -2.44%; in [2], -8.11%; in test [3], 4.25%; in test [4] it was -3.94%; with Trypanosoma cruzi it was -1.93%; in [5], -0.476%. Also, the Percent Effect in test [6] worked out at 10.7%; in the test listed under Homo sapiens, 1.72%; in test [7], 1.59%; in test [8], 4.88%; in test [9], 0.971%.

For the molecule `CC(NC(=O)NCCCN1CCCCCC1)c1nncn1C` (stereo unspecified), the Percent Effect in test [1] is -2.66%; in test [2] it was 10.8%; in test [3], -6.67%; in test [4], 18.7%; in the test with Trypanosoma cruzi, 6.78%; in test [5], -6.47%. The Percent Effect was -5.03% in test [6]; 18% in the test filed under Homo sapiens; 5.94% in [7]; 18.3% in [8]; -3.61% in [9].

For the molecule `O=C(NCCN1CCC(c2cccs2)CC1)Nc1cccs1`, the Percent Effect was -5.82% in [1]; 0% in [2]; -3.98% in test [3]; 20.2% in [4]; 4.7% in the test on Trypanosoma cruzi; 1.36% in test [5]. In addition, the Percent Effect in [6] is 14.6%; in the test filed under Homo sapiens, 10.4%; in test [7] it was 12.9%; in test [8], 17.5%; in [9], -2.26%.

`Cc1ccc(S(=O)(=O)NC(=O)c2cccc(OCC(N)=O)c2)s1`: the Percent Effect is -3.68% in test [1]; 20.2% in test [2]; -5.82% in test [3]; -5.61% in test [4]; 0.0944% in the test on Trypanosoma cruzi; 4.18% in [5]. The Percent Effect in test [6] was 12%; in the test listed under Homo sapiens it was 4.54%; in [7] it was 6.4%; in test [8] it was 13.9%; in test [9] it was -5.68%.

As to `CC(C)n1ncc2cc(NC(=O)N3CCC(N4CCCC4)C3)cnc21` (stereo unspecified), the Percent Effect is -1.2% in test [1]; -5.41% in [2]; -12.5% in test [3]; 7.73% in test [4]; 4.74% in the test with Trypanosoma cruzi; -5.73% in test [5]. In addition, the Percent Effect in [6] was 12%; in the test listed under Homo sapiens, 3.87%; in test [7], -7.92%; in [8] it was 23.2%; in test [9] it was -5.17%.

`CCCN(C(=O)c1ccccn1)c1nc2c(s1)CCc1c-2cnn1C`: the Percent Effect in test [1] is 3.44%; in [2], 60.8%; in test [3], -62.8%; in [4] it was 3.48%; in the test on Trypanosoma cruzi, 0.988%; in test [5], 15.6%. For the same molecule, the Percent Effect in [6] was 17.5%; in the test filed under Homo sapiens, 32.7%; in [7], -6.45%; in [8], -6.49%; in test [9] it was -6.45%.

For `NC(=O)NCC(=O)N1C[C@H]2CC[C@@H]1CN(Cc1ccccc1)C2`, the Percent Effect in [1] was -4.49%; in test [2] it was 5.48%; in test [3], 6.44%; in test [4] it was -9.32%; in the test with Trypanosoma cruzi, -0.979%; in test [5], -6.82%. Besides, the Percent Effect in [6] is 11.4%; in the test listed under Homo sapiens, -13.6%; in [7], 6.45%; in [8], 7.5%; in [9], -5.72%.

Take `O=C(C1CCOCC1)N1C[C@@H]2C[C@@H](c3nc(C4CC4)cs3)O[C@@H]2C1`: the Percent Effect in test [1] is 0.171%; in test [2], 16.4%; in [3] it was -11.2%; in test [4] it was 8.5%; in the test on Trypanosoma cruzi it was 3.57%; in [5] it was -11.6%. Also, the Percent Effect stood at 13.8% in test [6]; 1.09% in the test filed under Homo sapiens; 11.5% in test [7]; 21% in test [8]; 0.447% in [9].

For the molecule `O=C(NCC1(N2CCOCC2)CCSC1)Nc1ccc(F)cc1` (stereo unspecified), the Percent Effect in [1] is 0.856%; in test [2], 5.41%; in test [3], -4.15%; in test [4] it was 1.34%; with Trypanosoma cruzi, 0.193%; in test [5] it was -2.86%. Further, the Percent Effect in test [6] is 17.9%; in the test filed under Homo sapiens, -10.2%; in test [7], 5.82%; in test [8], 9.76%; in [9], -1.18%.

`COCCNC(=O)c1cc2c(s1)CCN2C(=O)c1ccccc1`: the Percent Effect in test [1] was -6.01%; in [2], 10.7%; in [3], -16.6%; in test [4], 4.96%; in the test on Trypanosoma cruzi it was 1.35%; in test [5], -53.9%. In addition, the Percent Effect in [6] was 9.74%; in the test filed under Homo sapiens it was -0.33%; in [7] it was 6.25%; in test [8], 15%; in [9], 6.46%.

In the case of `CC1CCN(c2ncc3c(n2)CN(c2ccc4c(c2)OCO4)C3=O)CC1`, the Percent Effect in test [1] was -4.8%; in [2], 7.79%; in test [3], -3.15%; in [4], 7.77%; in the test on Trypanosoma cruzi, 0.492%; in test [5], -9.65%. Besides, the Percent Effect in test [6] is 14.1%; in the test filed under Homo sapiens, -2.83%; in [7], 5.38%; in test [8] it was 11.1%; in test [9], 1.03%.

The record behind these values is ChEMBL document CHEMBL3988442, “University of Dundee, Small-Polar-MMV Screening Library” (2021).
